Assay results from PubChem BioAssay (NCI).
About 83,000 compounds went through this panel and 20% of them were active in at least one assay; those are over-represented in the sample as a whole.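 For each line, cells grew in 96-well plates with the test compound present at a single concentration for 48 hours.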 Calls of active or inactive are those of the source. The calls were made as follows: active = growth percent below 10; inactive = the rest.

Tests used:
Experiment in all cases: NCI-60 one-dose screen, 48 h (100 = growth as untreated, 0 = no growth, -100 = all killed)
Conditions in all cases: 10 µM unless noted
SN12C renal = system: SN12C renal
UO-31 renal = system: UO-31 renal
TK-10 renal = system: TK-10 renal
ACHN renal = system: ACHN renal
CAKI-1 renal = system: CAKI-1 renal
A498 renal = system: A498 renal
CCRF-CEM leukemia = system: CCRF-CEM leukemia
MOLT-4 leukemia = system: MOLT-4 leukemia
SR leukemia = system: SR leukemia

Measured: growth

Brc1ccc(Nc2nc3ccccc3nc2Nc2ccc(Br)cc2)cc1
active: SN12C renal -9.63% | UO-31 renal -25.7% | TK-10 renal -55.4% | ACHN renal 4.91% | CAKI-1 renal -16.3% | A498 renal -18.1% | CCRF-CEM leukemia -15% | MOLT-4 leukemia -21.4% | SR leukemia -23.5%

Cc1sc2ncnc(Sc3nc4ccccc4[nH]3)c2c1C
inactive: SN12C renal 25% | A498 renal 24.5%
active: UO-31 renal -86.2% | TK-10 renal -87.2% | ACHN renal -82.7% | CAKI-1 renal -68.6% | CCRF-CEM leukemia -53.2% | MOLT-4 leukemia -48.4% | SR leukemia -17.3%

FC(F)(F)c1cccc(Nc2nc(-c3ccccc3)nc3ncccc23)c1
inactive: SN12C renal 75.8% | UO-31 renal 82.4% | TK-10 renal 94.2% | ACHN renal 76.2% | CAKI-1 renal 40.4%
active: A498 renal -4.48% | CCRF-CEM leukemia -21.6% | MOLT-4 leukemia 7.45% | SR leukemia -37.4%

O=S1(=O)CCN(Cc2ccccc2)CC1
inactive: SN12C renal 101% | UO-31 renal 103% | TK-10 renal 94.3% | ACHN renal 97% | CAKI-1 renal 89.1% | A498 renal 75.9% | CCRF-CEM leukemia 98.1% | MOLT-4 leukemia 105% | SR leukemia 87.3%

Cc1ccc(CN2CCC(C(=O)Nc3ccc(-c4cc5ccccc5[nH]4)cc3)CC2)o1
inactive: SN12C renal 60.7% | UO-31 renal 47.5% | TK-10 renal 73% | ACHN renal 44.3% | CAKI-1 renal 71.7% | SR leukemia 14.1%
active: A498 renal 4.02% | CCRF-CEM leukemia 8.89% | MOLT-4 leukemia -4.18%

COc1ccc(Cn2c(Br)c3c(c2Br)-c2nc(NC(=O)c4ccc(OC)cc4)sc2CC3)cc1
inactive: SN12C renal 85.1% | UO-31 renal 44.9% | TK-10 renal 89.4% | ACHN renal 51.8% | CAKI-1 renal 76.2% | A498 renal 65.9% | CCRF-CEM leukemia 85.3% | MOLT-4 leukemia 94.7% | SR leukemia 67.4%

O=C(NC1CCCCC1)C(c1cccs1)N(CCc1ccccc1)C(=O)c1ccco1 (stereo unspecified)
inactive: SN12C renal 92.2% | UO-31 renal 100% | TK-10 renal 94.5% | ACHN renal 94.6% | CAKI-1 renal 83% | A498 renal 93% | CCRF-CEM leukemia 93.8% | MOLT-4 leukemia 84.9% | SR leukemia 85.8%

O=C(N/N=C/c1ccccc1O)C(=O)Nc1ccc(F)cc1
inactive: SN12C renal 44.5% | UO-31 renal 19.3% | TK-10 renal 53.8% | ACHN renal 30.4% | CAKI-1 renal 22.7% | A498 renal 92.4% | CCRF-CEM leukemia 23% | MOLT-4 leukemia 21.3% | SR leukemia 23.3%

CCCCCCc1cc2cc(-c3csc(/C=C/c4ccccc4)n3)c(=O)oc2cc1O
active: A498 renal -25.3% | CCRF-CEM leukemia 2.21% | MOLT-4 leukemia 4.75% | SR leukemia -7.16%
inactive: SN12C renal 34.9% | UO-31 renal 13.5% | TK-10 renal 49% | ACHN renal 41.6% | CAKI-1 renal 32.8%

CN=c1ccc2nc3ccc(N)cc3sc-2c1
inactive: SN12C renal 17% | UO-31 renal 60.7% | TK-10 renal 49.4% | ACHN renal 42.2% | CAKI-1 renal 28.2% | A498 renal 79.9% | CCRF-CEM leukemia 21.5% | SR leukemia 38%
active: MOLT-4 leukemia 1.3%

COc1cc2cc3c(=O)n4c(cc5cc(OC)ncc54)c(=O)n3c2cn1
inactive: SN12C renal 98.6% | UO-31 renal 88.8% | TK-10 renal 107% | ACHN renal 110% | CAKI-1 renal 98.4% | A498 renal 104% | CCRF-CEM leukemia 91.9% | MOLT-4 leukemia 99.2% | SR leukemia 98%

CCOC(=O)c1cc2c(n1Cc1ccccc1)-c1oncc1CCC2
inactive: SN12C renal 82.2% | UO-31 renal 62.5% | TK-10 renal 114% | ACHN renal 83.8% | CAKI-1 renal 74% | A498 renal 74.7% | CCRF-CEM leukemia 66.4% | MOLT-4 leukemia 72% | SR leukemia 14.1%

COc1cccc(-c2nn(C)c3sc(C(=O)NCCN4CCN(c5ccccc5F)CC4)cc23)c1
inactive: SN12C renal 60.9% | UO-31 renal 65.9% | TK-10 renal 83.9% | ACHN renal 85.3% | CAKI-1 renal 68% | A498 renal 39%
active: CCRF-CEM leukemia 1.87% | MOLT-4 leukemia 7.79% | SR leukemia -39.5%

CC(=O)c1ccc(Cc2ccc(C(C)=O)s2)s1
active: A498 renal -68.7%
inactive: SN12C renal 98% | UO-31 renal 88.2% | TK-10 renal 94.9% | ACHN renal 100% | CAKI-1 renal 96.4% | CCRF-CEM leukemia 95.5% | MOLT-4 leukemia 83.2% | SR leukemia 89.4%

CCOC(=O)c1cnc2ccc(Cl)cc2c1NCCCN(C)C
inactive: SN12C renal 18.1% | TK-10 renal 33.8% | ACHN renal 18.3% | A498 renal 31%
active: UO-31 renal -22.8% | CAKI-1 renal -4.21% | CCRF-CEM leukemia -4.96% | MOLT-4 leukemia -5.58% | SR leukemia -5.95%

CN(C)c1ccc(/C=C/c2ccnc3c(O)cccc23)cc1
active: UO-31 renal -2.54% | CAKI-1 renal -3.49% | CCRF-CEM leukemia 6.75% | MOLT-4 leukemia -13.2% | SR leukemia -11.1%
inactive: SN12C renal 21.3% | TK-10 renal 41.6% | ACHN renal 12.7% | A498 renal 45.1%

CCOc1ccc2c(c1)CN(Cc1ccc(Cl)cc1)CO2
inactive: SN12C renal 67.7% | UO-31 renal 40.5% | TK-10 renal 20.1% | ACHN renal 33.2% | CAKI-1 renal 54.2% | A498 renal 39.5% | CCRF-CEM leukemia 78.1% | MOLT-4 leukemia 83.2% | SR leukemia 41.5%

O=CCCCC(O)C=O (stereo unspecified)
inactive: SN12C renal 97.6% | UO-31 renal 81.5% | TK-10 renal 104% | ACHN renal 103% | CAKI-1 renal 101% | A498 renal 98.7% | CCRF-CEM leukemia 102% | MOLT-4 leukemia 94% | SR leukemia 90.5%

CCOc1ccc(Nc2ccnc3cc(Cl)ccc23)cc1
active: SN12C renal 7.43% | UO-31 renal -12.8% | TK-10 renal 7.11% | CAKI-1 renal 2.27% | A498 renal -19.5% | CCRF-CEM leukemia 3.77% | MOLT-4 leukemia 4.04% | SR leukemia 0.437%
inactive: ACHN renal 10.9%

O=Nc1c(O)ccc2ccccc12.O=Nc1c(O)ccc2ccccc12.O=Nc1c([O-])ccc2ccccc12.[Fe+3]
inactive: SN12C renal 99.6% | UO-31 renal 60.2% | TK-10 renal 127% | ACHN renal 102% | CAKI-1 renal 106% | A498 renal 105% | CCRF-CEM leukemia 107% | MOLT-4 leukemia 110% | SR leukemia 105%

Nc1ccc(-c2nc3cc(Oc4ccc(Oc5ccc6[nH]c(-c7ccc(N)cc7)nc6c5)cc4)ccc3[nH]2)cc1
inactive: SN12C renal 90.4% | UO-31 renal 97.7% | TK-10 renal 112% | ACHN renal 101% | CAKI-1 renal 120% | A498 renal 91.5% | CCRF-CEM leukemia 100% | MOLT-4 leukemia 96.8% | SR leukemia 91.9%

Clc1ccc(Nc2nnc(-c3ccc4c(c3)OCO4)o2)cc1
inactive: SN12C renal 96.6% | UO-31 renal 86.9% | TK-10 renal 94.6% | ACHN renal 102% | CAKI-1 renal 98.4% | A498 renal 97.5% | CCRF-CEM leukemia 100% | MOLT-4 leukemia 82.7% | SR leukemia 83.4%

COC(=O)c1cc2c(n1Cc1ccccc1)-c1oncc1CCC2
inactive: SN12C renal 73.2% | UO-31 renal 79.9% | TK-10 renal 102% | ACHN renal 79.8% | CAKI-1 renal 78.7% | A498 renal 53.8% | CCRF-CEM leukemia 61.7% | MOLT-4 leukemia 61.7% | SR leukemia 12.2%

O=C(Nc1ccc(C23CC4CC(CC(c5ccccc5)(C4)C2)C3)cc1)c1cccs1
inactive: SN12C renal 66.7% | UO-31 renal 66.5% | TK-10 renal 76.9% | ACHN renal 76.9% | CAKI-1 renal 77.6% | A498 renal 65.4% | CCRF-CEM leukemia 56.8% | MOLT-4 leukemia 57.7% | SR leukemia 38.7%

O=C(O)CCCN1C(=O)C2C3CCC(C3)C2C1=O (stereo unspecified)
inactive: SN12C renal 103% | UO-31 renal 90.5% | TK-10 renal 98.2% | ACHN renal 109% | CAKI-1 renal 97.2% | A498 renal 105% | CCRF-CEM leukemia 108% | MOLT-4 leukemia 104% | SR leukemia 112%

C[n+]1c2ccccc2nc2ccc(NCCO)cc21
inactive: SN12C renal 85.6% | UO-31 renal 45.8% | TK-10 renal 127% | ACHN renal 83.7% | CAKI-1 renal 93.4% | A498 renal 75.1% | CCRF-CEM leukemia 64.5% | MOLT-4 leukemia 63.8% | SR leukemia 60.3%

O=C1c2ccc3c4c(ccc(c24)C(=O)N1CCCCO)C(=O)N(CCCCO)C3=O
active: CCRF-CEM leukemia 6.38% | SR leukemia 5.37%
inactive: SN12C renal 72% | UO-31 renal 24.4% | TK-10 renal 22.5% | ACHN renal 43.9% | CAKI-1 renal 35.4% | A498 renal 56.2% | MOLT-4 leukemia 22.5%

COc1c2ccoc2c(/C=C/C=O)c2oc(-c3ccccc3)cc(=O)c12
active: CCRF-CEM leukemia 0.373% | SR leukemia 5.33%
inactive: SN12C renal 38.7% | UO-31 renal 60.1% | TK-10 renal 93.8% | ACHN renal 91.5% | CAKI-1 renal 93.1% | A498 renal 72.4% | MOLT-4 leukemia 10.4%

COc1ccc(CSc2nnc(SCC(=O)Nc3ccc(Cl)cc3)s2)cc1
inactive: SN12C renal 68.5% | UO-31 renal 52.8% | TK-10 renal 96.3% | ACHN renal 59.9% | CAKI-1 renal 38% | A498 renal 85.6% | CCRF-CEM leukemia 53.3% | MOLT-4 leukemia 58% | SR leukemia 86.1%

Cc1ccc(C(=O)c2oc3ccc4c(C)cc(=O)oc4c3c2C)cc1
inactive: SN12C renal 30.5% | TK-10 renal 27.2% | ACHN renal 32.9% | CAKI-1 renal 15.2% | A498 renal 32.3% | CCRF-CEM leukemia 17.1% | SR leukemia 12.7%
active: UO-31 renal 9.48% | MOLT-4 leukemia 7.13%

O=C(Nc1ccc(F)c(Cl)c1)Nc1ccc(Cl)c(Cl)c1
inactive: SN12C renal 75.8% | UO-31 renal 79.2% | TK-10 renal 101% | ACHN renal 96% | CAKI-1 renal 76.1% | A498 renal 69.6% | CCRF-CEM leukemia 64.8% | MOLT-4 leukemia 43.9% | SR leukemia 10.2%

Oc1c(C(Nc2ccccn2)c2cccc(Oc3ccccc3)c2)ccc2cccnc12 (stereo unspecified)
active: SN12C renal -89.4% | UO-31 renal -90.4% | TK-10 renal -90.9% | ACHN renal -88.8% | CAKI-1 renal -90.3% | A498 renal -61% | CCRF-CEM leukemia -59% | MOLT-4 leukemia -70.1% | SR leukemia -49.7%

O=C(Nc1ccccc1O)c1ccc(Oc2cccc(C(=O)Nc3ccccc3O)c2)cc1
active: UO-31 renal 5.32% | CAKI-1 renal -0.0411% | CCRF-CEM leukemia -6.44% | MOLT-4 leukemia -28.5% | SR leukemia -28.6%
inactive: SN12C renal 15.4% | TK-10 renal 28.3% | ACHN renal 15.8% | A498 renal 20.5%

CC(C)CCNCC(O)Cn1c2ccccc2c2ccccc21 (stereo unspecified)
inactive: SN12C renal 19.4% | TK-10 renal 33.1% | CCRF-CEM leukemia 13%
active: UO-31 renal -14.4% | ACHN renal 2.8% | CAKI-1 renal -0.189% | A498 renal 3.02% | MOLT-4 leukemia 2.44% | SR leukemia 3.35%
